About 2,000 (36%) of roughly 5,500 compounds were called active. Inconclusive results (about 18%) are left out. Rule as the data show it: active = normalized growth mostly below about 0.91 (no sharp cut-off); inconclusive = no clear call, values can overlap the other calls; inactive = mostly above about 0.92. The list shows a part of the results.
Experiment: chemical genetic growth profiling, strain panel (AID 1159580);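 also: tested at 20 µM; growth read once vehicle control cultures reached saturation at 30 °C; 1 = growth at the plate median or of vehicle wells; lower values mean less growth of the strain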
Settings: S. cerevisiae deletion strains, growth OD

Measured: normalized growth

N[C@@H](Cc1c[nH]c2ccccc12)C(=O)O
inactive: locus YAL040C, strain CLN3, active compounds read low 1.02 | locus YCL061C, strain MRC1 (second series), active compounds read low 1 | locus YDR150W, strain NUM1, active compounds read low 1.01 | locus YDR363W, strain ESC2, active compounds read low 1.01 | locus YER002W, strain NOP16, active compounds read low 1.01 | locus YGR078C, strain PAC10, active compounds read low 1 | locus YGR229C, strain SMI1, active compounds read low 1.03 | locus YMR307W, strain GAS1, active compounds read low 0.991 | locus YNL128W, strain TEP1, active compounds read low 1 | locus YNL175C, strain NOP13, active compounds read low 0.997 | locus YNL197C, strain WHI3, active compounds read low 0.996 | locus YNL224C, strain SQS1, active compounds read low 1.01 | locus YOR083W, strain WHI5 (second series), active compounds read low 0.996 | locus YPL241C, strain CIN2, active compounds read low 1.01
